# High-throughput results (PubChem BioAssay)
# Hits are enriched below; roughly 12% of the tested compounds scored in any of these assays.
# Pf growth 48h: P. falciparum growth inhibition at 48 hours (one generation). P. falciparum luciferase growth in erythrocytes, 48 h. Potency, µM (series often up to 28.7 µM), for inactives: top-dose activity change, negative = inhibition, most hits filed as inhibitors. 310,000 compounds, 5.9% hits. AID 504832; note: % is set by controls: 0 for no effect and ±100 for the full control effect
#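 Here the parasites carry a stable luciferase gene and grow inside erythrocytes in Albumax-based RPMI medium with compound for one erythrocytic cycle. Activity is scored as loss of luminescent signal.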
# SARS PLP yeast: blocks SARS-CoV papain-like protease in a yeast assay | S. cerevisiae expressing SARS-CoV PLpro, growth rescue | Potency, µM (series often up to 32.9 µM), inactives show at the highest dose activity, positive = growth rescue, usual class: activators | 330,000 compounds, 0.19% hits; calls by dose curve; note: 0% is about no effect; nearly all actives have a fitted effect of over 55% in size
# AmpC inh no detg: blocks E. coli AmpC beta-lactamase in detergent-free assay | 330,000 compounds, 0.52% hits | Potency, µM (series often up to 57.1 µM), for the others: at the highest dose activity change, negative = inhibition, actives largely listed as inhibitors | P00811 | AmpC nitrocefin hydrolysis, absorbance 480 nm, 0.0001% Triton;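 note: plate controls were no compound for no effect and no enzyme for full effect; nearly all actives have a fitted effect of over 20% in size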
# Target sequence (P00811 whole entry, looked up): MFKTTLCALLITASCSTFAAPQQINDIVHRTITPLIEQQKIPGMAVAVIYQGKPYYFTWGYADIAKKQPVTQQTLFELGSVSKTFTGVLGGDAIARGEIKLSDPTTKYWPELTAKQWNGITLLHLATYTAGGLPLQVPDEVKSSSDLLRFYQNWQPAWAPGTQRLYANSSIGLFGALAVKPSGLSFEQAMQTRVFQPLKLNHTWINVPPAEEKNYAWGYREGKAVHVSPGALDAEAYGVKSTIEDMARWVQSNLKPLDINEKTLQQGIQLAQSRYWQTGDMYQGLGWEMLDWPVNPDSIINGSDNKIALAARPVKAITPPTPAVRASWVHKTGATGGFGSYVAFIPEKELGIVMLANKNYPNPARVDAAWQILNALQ
#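 AmpC (5.3 nM in the dispensed reagent) in 20 mM phosphate pH 7.0 with 0.01% (detergent screen) or 0.0001% Triton X-100 was preincubated with compounds for 15 min at room temperature. Nitrocefin was then added from an 800 uM solution, and hydrolysis was followed at 480 nm.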
# Pf growth 96h: inhibits malaria parasite growth, 96 h; Potency, µM (series often up to 28.7 µM), without a hit: at the highest dose activity change, negative = inhibition, actives largely listed as inhibitors; 320,000 compounds, 6.9% hits; P. falciparum luciferase reporter growth, 96 h; note: % is set by controls: 0 for no effect and ±100 for the full control effect
#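 Cell-based qHTS: luciferase-tagged P. falciparum in erythrocytes (2% hematocrit, 0.05% parasitemia final) incubated with compounds for 96 hours, 37 C, 5% CO2; luciferase detection reagent then added and luminescence measured.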
# Sm TGR block: S. mansoni TGR enzyme inhibition; Q962Y6; purified TGR, DTNB reduction, TNB absorbance 405 nm; Potency, µM (doses to about 114 µM), for inactives: at the top dose activity change, negative = inhibition, most hits filed as inhibitors; 360,000 compounds, 3% hits; note: % is set by controls: 0 for no effect and ±100 for the full control effect; nearly all actives have a fitted effect of over 60% in size
#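 Kinetic colorimetric format: TGR-catalysed, NADPH-driven DTNB reduction monitored via TNB absorbance. Enzyme dispensed at 20 nM; compound exposure 15 min at room temperature before reaction start.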
# AmpC detergent: AmpC beta-lactamase inhibition with detergent present | P00811 | AmpC hydrolysis of nitrocefin, absorbance 480 nm, 0.01% Triton | Potency, µM (highest dose often 114 µM), for inactives: at the top dose activity change, negative = inhibition, most hits filed as inhibitors | 370,000 compounds, 0.041% hits;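 note: 0% = no-compound wells and -100% = no-enzyme wells; nearly all actives have a fitted effect of over 25% in size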
#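 AmpC (5.3 nM in the dispensed reagent) in 20 mM phosphate pH 7.0 with 0.01% (detergent screen) or 0.0001% Triton X-100 was preincubated with compounds for 15 min at room temperature. Nitrocefin was then added from an 800 uM solution, and hydrolysis was followed at 480 nm.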
# An asterisk follows results filed as active; u = inconclusive; x = no result given. Unless noted, calls come from the whole dose curve; as a rule, active = well fitted curve in the direction sought with a large enough effect; inconclusive = small, poorly fitted or top-dose-only effect, or another doubt; inactive = no such curve, though single readings can be large; an effect the other way counts as inactive or inconclusive. Potency is the fitted concentration of half-maximal effect.
SMILES,Pf growth 48h,SARS PLP yeast,AmpC inh no detg,Pf growth 96h,Sm TGR block,AmpC detergent
Cc1ccc(CN=C(Nc2ccccc2)NC2CCCCC2)cc1,10µM*,-1%,5%,u,6%,2%
CCN=C1SC(C(=O)Nc2cccc(C(=O)O)c2)CC(=O)N1CC (configuration not stated),-3%,6%,-10%,13µM*,u,-11%
CC1(C)C(=O)Nc2ccccc2N1C(=O)CSc1ncccn1,-12%,-2%,-28%,15%,-6%,-3%
Cc1nnc(SC(C)C(=O)Nc2ncc(Cl)cc2Cl)n1Cc1ccccc1 (configuration not stated),u,2%,78%,2.1µM*,-1%,-10%
Cc1nn(C(=O)c2ccccc2)c(C)c1Sc1ccc(Cl)cc1,x,x,x,x,6%,19%
COc1cccc(Cn2c(=O)n(-c3ccccc3C)c(=O)c3c2c2cc(C)ccc2n3C)c1,x,x,x,x,25%,11%
COc1cc(NC(=O)CSc2cc(=O)n(C)c3ccccc23)cc(OC)c1OC,x,x,x,x,-2%,-6%
CC(C)(C)C(=O)Cn1c(=O)n(CCCCCC(=O)NCc2ccc3c(c2)OCO3)c(=O)c2sccc21,x,x,x,x,-6%,-2%
COC(=O)[C@@H](NCc1cccc(CN([C@H](C(=O)OC)C(C)C)S(C)(=O)=O)c1)C(C)C,u,1%,147%,15µM*,-23%,u
COc1ccc(NC(=O)c2cc(-c3ccncc3)nc3ccc(Br)cc23)cc1OC,13µM*,1%,15%,31%,1%,3%
COc1ccc(-n2cc(CN3CCC(OC)CC3)c(-c3cccc(F)c3)n2)cc1,10µM*,-2%,118%,25%,8%,-2%
COC(=O)c1sccc1-c1ccc(C(N)=O)o1,-4%,0%,-20%,5%,50µM*,4%
Cc1cccc(NS(=O)(=O)c2ccc3c(c2)[C@H]2C=CC[C@H]2[C@@H](c2ccc(F)cc2)N3)c1,x,x,x,x,-4%,1%
CCc1nnc2n1N=C(c1ccc(OC)cc1)CS2,-26%,-1%,-6%,u,2%,u
CCOc1ccc(-n2nc(C(=O)NC3CCCCC3)c3ccccc3c2=O)cc1,u,0%,-2%,u,0%,5%
CCN(CC)S(=O)(=O)c1cccc(NC(=O)c2cc(-c3cccs3)nn2-c2ccccc2)c1,-19%,10%,-22%,12µM*,1%,u
CCOc1ccc(N2C(=O)CC(N3CCN(c4ccccc4OC)CC3)C2=O)cc1 (configuration not stated),2.9µM*,-33%,106%,2.6µM*,40µM*,-9%
O=C(Nc1cccc(S(=O)(=O)N2CCCCCC2)c1)C1CCN(C(=O)c2ccc(Cl)cc2)CC1,u,x,11%,-19%,-10%,-14%
COc1ccccc1N1CCN(C(=O)CN(c2ccccc2OC)S(=O)(=O)c2ccccc2)CC1,u,1%,144%,1.3µM*,-5%,-9%
Cc1noc(C)c1COc1ccc(C(=O)NCC(c2c(F)cccc2Cl)N(C)C)cc1 (configuration not stated),u,4%,52%,9.3µM*,-6%,0%
O=S(=O)(Nc1ccc(-n2cccc2)cc1)c1ccccc1,u,-9%,u,-2%,4%,1%
CCOC(=O)c1cccc(NS(=O)(=O)c2c(C)[nH]c(C)c2C(=O)N2CCCC2)c1,3%,6%,8%,u,-14%,-8%
Cc1ccc(NNC2CC(=O)N(c3cccc(Cl)c3)C2=O)cc1 (configuration not stated),20%,-4%,-53%,284%,45µM*,-3%
COc1ccc(CN2CCN(S(=O)(=O)c3ccc(NC(C)=O)cc3)CC2)c(OC)c1OC,u,1%,71%,13µM*,4%,4%
O=C(N/N=C/c1ccccc1C(=O)O)c1cccc(S(=O)(=O)Nc2cc(Cl)ccc2Cl)c1,-3%,0%,13µM*,19%,-5%,-7%
SMILES,Pf growth 48h,SARS PLP yeast,AmpC inh no detg,Pf growth 96h,Sm TGR block,AmpC detergent
COc1ccc(NC(=O)c2c(NCc3sccc3C)sc3c2CCCCC3)c(OC)c1,x,x,x,x,13µM*,2%
O=C(COC(=O)c1ccc([N+](=O)[O-])o1)Nc1cccc(S(=O)(=O)N2CCCCC2)c1,-14%,-1%,-48%,-1%,u,-15%
CCOC(=O)c1ccc(-c2c(C(=O)OCC)oc3cc(O)c(CC)cc3c2=O)o1,10µM*,-4%,-10%,u,3%,-11%
CC(C)(C)c1ccc(C(=O)NNC(=S)NC(=O)c2cccnc2)cc1,13µM*,0%,-35%,u,2%,-10%
Cc1cc(OCC(=O)N2CCOCC2)ccc1NC(=O)C1CCCCC1,11%,0%,-21%,x,0%,u
COc1ccc(NS(=O)(=O)c2ccc3c(c2)NC(=O)CCS3)c(OC)c1,x,x,x,x,-2%,10%
Cc1ccc(NC(=O)c2ccc(CN3CC(=O)N4CCCCC4C3=O)cc2)cc1C (configuration not stated),x,x,x,x,-1%,1%
CCCCN1/C(=C/c2ccc3ccccc3[n+]2CC)Sc2ccccc21,2.9µM*,-5%,0%,24%,x,u
CC[C@H](C)[C@H]1O[C@]2(CC[C@@H]1C)C[C@@H]1C[C@@H](C/C=C(\C)[C@H](O[C@@H]3C[C@H](OC)[C@H](O[C@@H]4C[C@H](OC)[C@@H](O)[C@H](C)O4)[C@H](C)O3)[C@@H](C)/C=C/C=C3\CO[C@@H]4[C@H](O)C(C)=C[C@@H](C(=O)O1)[C@]34O)O2,1.2µM*,x,x,4.8µM*,x,x
Cc1cc2oc(=O)c(CC(=O)NCCc3ccccc3F)c(C)c2c2occ(C(C)(C)C)c12,x,x,x,x,5%,30%
Fc1ccc(CNc2nc(-c3ccco3)cc(C(F)(F)F)n2)cc1,0%,-17%,-36%,-13%,25µM*,-3%
Cc1cc(Cl)ccc1OCC(=O)Nc1nc(-c2cccnc2)cs1,u,1%,-19%,0%,-1%,9%
COC(=O)c1ccc(NC(=O)c2cc[n+](Cc3ccccc3)cc2)cc1,u,-6%,-13%,194%,5%,u
O=C(O)CC/C(=C\c1cc([N+](=O)[O-])ccc1Cl)c1nc2ccccc2s1,-14%,-37%,-7%,3%,5%,-13%
CC/C(Cc1ccccc1)=N/NC(=O)CNC(=O)c1ccc(Cl)cc1Cl,-12%,-8%,-31%,37%,-23%,2%
COc1ccc(-n2c(SCC(=O)Nc3nc(C)cs3)nnc2-c2ccoc2C)cc1,5.9µM*,-25%,0%,3%,-31%,-2%
COc1cc(/C=C/C(=O)Nc2ccc(OC)c(S(=O)(=O)N3CCOCC3)c2)ccc1OC(F)F,x,2%,127%,x,x,x
Cc1c(C(=O)Nc2ccccc2)sc2nc(-c3cc4cc(Cl)ccc4oc3=O)[nH]c(=O)c12,x,x,x,x,-10%,5%
